Reference: ChEMBL document CHEMBL2218924, “A broad activity screen in support of a chemogenomic map for kinase signalling research and drug discovery” (Biochem J, 2013)

Legend:
[1] = target: T1, Casein kinase II (Homo sapiens) (UniProt P67870+P68400+P19784); conditions: at 1 µM
[2] = target: T1, Casein kinase II (Homo sapiens); conditions: at 10 µM
[3] = target: Casein kinase II subunit alpha' (Homo sapiens) (UniProt P19784); conditions: at 1 µM
[4] = target: Casein kinase II subunit alpha' (Homo sapiens) (UniProt P19784); conditions: at 10 µM
[5] = target: Dual specificity protein kinase CLK2 (Homo sapiens) (UniProt P49760); conditions: at 1 µM
Sequence of Dual specificity protein kinase CLK2 (Homo sapiens) (P49760 whole entry, looked up): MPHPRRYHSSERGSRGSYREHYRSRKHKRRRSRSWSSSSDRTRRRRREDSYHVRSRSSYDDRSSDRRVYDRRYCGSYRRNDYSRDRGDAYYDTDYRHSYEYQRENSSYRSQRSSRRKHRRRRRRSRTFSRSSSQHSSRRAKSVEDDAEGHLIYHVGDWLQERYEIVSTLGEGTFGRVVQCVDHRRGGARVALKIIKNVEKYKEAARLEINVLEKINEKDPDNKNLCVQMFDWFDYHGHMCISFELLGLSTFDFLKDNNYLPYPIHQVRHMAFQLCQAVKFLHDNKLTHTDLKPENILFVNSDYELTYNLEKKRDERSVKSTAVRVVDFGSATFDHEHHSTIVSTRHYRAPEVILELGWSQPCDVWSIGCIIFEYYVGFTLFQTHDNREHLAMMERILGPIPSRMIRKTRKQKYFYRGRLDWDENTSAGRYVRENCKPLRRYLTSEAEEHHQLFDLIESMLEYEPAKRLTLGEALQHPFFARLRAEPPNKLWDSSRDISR

[6] = target: Dual specificity protein kinase CLK2 (Homo sapiens) (UniProt P49760); conditions: at 10 µM
[7] = target: Dual specificity protein kinase CLK3 (Homo sapiens) (UniProt P49761); conditions: at 1 µM
Sequence of Dual specificity protein kinase CLK3 (Homo sapiens) (P49761 whole entry, looked up): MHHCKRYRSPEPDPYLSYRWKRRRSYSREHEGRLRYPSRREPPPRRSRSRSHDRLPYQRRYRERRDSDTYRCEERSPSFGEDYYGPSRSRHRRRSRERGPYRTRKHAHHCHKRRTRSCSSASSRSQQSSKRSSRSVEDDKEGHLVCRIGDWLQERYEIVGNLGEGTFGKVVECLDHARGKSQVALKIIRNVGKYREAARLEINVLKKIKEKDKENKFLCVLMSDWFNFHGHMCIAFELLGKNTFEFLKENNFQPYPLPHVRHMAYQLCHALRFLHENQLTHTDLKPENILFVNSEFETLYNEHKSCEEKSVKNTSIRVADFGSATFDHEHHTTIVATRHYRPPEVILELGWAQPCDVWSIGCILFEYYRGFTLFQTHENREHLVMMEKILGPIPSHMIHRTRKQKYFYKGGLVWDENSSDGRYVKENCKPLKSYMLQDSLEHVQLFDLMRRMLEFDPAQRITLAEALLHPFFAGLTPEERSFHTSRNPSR

[8] = target: Dual specificity protein kinase CLK3 (Homo sapiens) (UniProt P49761); conditions: at 10 µM
[9] = target: Tyrosine-protein kinase CSK (Homo sapiens) (UniProt P41240); conditions: at 1 µM
Sequence of Tyrosine-protein kinase CSK (Homo sapiens) (P41240 2-450 limits assumed): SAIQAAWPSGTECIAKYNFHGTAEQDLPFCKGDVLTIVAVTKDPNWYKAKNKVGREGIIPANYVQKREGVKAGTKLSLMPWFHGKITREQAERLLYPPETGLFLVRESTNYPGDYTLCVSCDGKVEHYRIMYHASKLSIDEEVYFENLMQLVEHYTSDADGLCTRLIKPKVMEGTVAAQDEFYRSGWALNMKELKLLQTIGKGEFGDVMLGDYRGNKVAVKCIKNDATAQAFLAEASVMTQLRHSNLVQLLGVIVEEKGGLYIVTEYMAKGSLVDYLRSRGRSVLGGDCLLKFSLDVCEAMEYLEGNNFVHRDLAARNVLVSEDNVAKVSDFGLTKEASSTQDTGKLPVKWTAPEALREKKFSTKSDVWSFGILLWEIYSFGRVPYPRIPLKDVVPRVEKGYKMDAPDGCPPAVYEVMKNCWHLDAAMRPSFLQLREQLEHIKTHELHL

[10] = target: Tyrosine-protein kinase CSK (Homo sapiens) (UniProt P41240); conditions: at 10 µM

Sequence of Casein kinase II subunit alpha' (Homo sapiens) (P19784 whole entry, looked up): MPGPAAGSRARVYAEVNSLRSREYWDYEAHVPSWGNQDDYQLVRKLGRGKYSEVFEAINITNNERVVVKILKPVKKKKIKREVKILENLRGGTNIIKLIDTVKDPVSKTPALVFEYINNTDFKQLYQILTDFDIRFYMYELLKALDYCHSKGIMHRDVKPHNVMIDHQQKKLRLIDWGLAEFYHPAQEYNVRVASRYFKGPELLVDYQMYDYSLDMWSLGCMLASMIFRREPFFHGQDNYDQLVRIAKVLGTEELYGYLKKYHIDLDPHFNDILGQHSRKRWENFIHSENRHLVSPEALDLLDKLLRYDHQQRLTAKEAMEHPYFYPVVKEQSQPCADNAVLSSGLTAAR
T1 sequence (P19784 whole entry, looked up): as above
T1 sequence (P67870 whole entry, looked up): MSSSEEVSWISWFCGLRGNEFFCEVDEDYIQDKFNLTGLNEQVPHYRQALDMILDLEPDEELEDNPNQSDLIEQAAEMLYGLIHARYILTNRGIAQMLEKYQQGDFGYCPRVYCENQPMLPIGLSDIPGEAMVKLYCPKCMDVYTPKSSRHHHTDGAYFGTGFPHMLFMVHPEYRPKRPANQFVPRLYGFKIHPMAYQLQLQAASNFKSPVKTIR
T1 sequence (P68400 whole entry, looked up): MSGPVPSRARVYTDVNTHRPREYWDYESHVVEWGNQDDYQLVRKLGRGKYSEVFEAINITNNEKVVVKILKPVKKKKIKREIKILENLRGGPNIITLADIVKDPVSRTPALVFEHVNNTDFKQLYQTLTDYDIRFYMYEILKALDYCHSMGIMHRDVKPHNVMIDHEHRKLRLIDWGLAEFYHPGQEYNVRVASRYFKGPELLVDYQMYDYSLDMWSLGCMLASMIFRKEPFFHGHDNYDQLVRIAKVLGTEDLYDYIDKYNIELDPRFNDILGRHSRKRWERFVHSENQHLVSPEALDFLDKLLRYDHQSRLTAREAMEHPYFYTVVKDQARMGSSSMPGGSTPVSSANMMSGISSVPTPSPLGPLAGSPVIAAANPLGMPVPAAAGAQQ

Compound	residual activity [1] [%]	residual activity [2] [%]	residual activity [3] [%]	residual activity [4] [%]	residual activity [5] [%]	residual activity [6] [%]	residual activity [7] [%]	residual activity [8] [%]	residual activity [9] [%]	residual activity [10] [%]
O=C1NC(=O)c2c1c1c3ccccc3[nH]c1n1cncc21	60	21	81	21	51	46	70	53	97	58
CC(C)(C)c1nc2c3ccc(F)cc3c3c(=O)[nH]ccc3c2[nH]1	56	63	100	34	34	50	68	13	–	–
CN(C)S(=O)(=O)c1ccc2c(c1)/C(=C/c1cc3c([nH]1)CCCC3)C(=O)N2	95	100	–	94	69	71	39	28	–	–
Nc1n[nH]c2nc3ccccc3nc12	85	62	–	–	84	52	88	71	–	–
NC(=O)c1cccc(-c2cc(Nc3ccc(OC(F)(F)F)cc3)ncn2)c1	99	97	–	–	–	–	97	–	–	–
CC(C)c1nn(-c2c(Cl)cccc2Cl)c2nc(Cc3ccc(OCCO)cc3)[nH]c(=O)c12	100	96	108	94	38	48	77	59	123	106
COc1cc2nccc(Oc3ccc(NC(=S)NC(=O)c4ccccc4C)cc3)c2cc1OC	83	100	–	91	–	–	66	46	96	69
O=C(CCCc1ccc(-c2ccccc2F)cc1)Nc1ccc(O)cc1	92	97	106	102	–	–	92	89	104	107
NC(=O)Nc1sc(-c2ccc(F)cc2)cc1C(N)=O	68	34	78	18	105	46	–	–	92	56
O=c1cc(N2CCOCC2)oc2c1ccc1ccccc12	18	-1	56	5	98	45	91	–	103	–
CCOC(=O)c1c(C)[nH]c(/C=C2\C(=O)Nc3ccccc32)c1C	77	118	131	89	95	95	82	73	–	–
O=C1C(Cl)=C(N2C(=O)CCC2=O)C(=O)c2ccccc21	99	100	100	98	102	80	89	79	–	–
O=c1cc(N2CCOCC2)oc2c(-c3ccccc3)cccc12	54	12	–	42	–	–	–	–	–	–
O=c1cc(N2CCNCC2)oc2c(-c3ccccc3)cccc12	79	52	–	90	90	93	81	100	–	–
COc1ccc(Cl)cc1NC(=O)Nc1cc(C)nc2ccccc12	94	–	–	–	–	–	–	–	–	–
Fc1ccc(-c2nc3n(c2-c2ccncc2)CCS3)cc1	99	98	–	–	–	–	97	86	–	–
N#C/C(=C1/Nc2ccccc2S1)c1ccnc(NCCc2cccnc2)n1	58	15	41	15	29	13	39	6	–	–
CSc1nc(-c2ccc(F)cc2)c(-c2ccnc(NC(C)c3ccccc3)c2)[nH]1 (stereo not given)	99	99	–	–	–	89	84	86	102	84
N#Cc1c(NC(=O)c2cccc3ccccc23)sc2c1CCCC2	97	99	–	–	–	99	77	87	–	99
COc1cc2c(cc1OC)-c1n[nH]c(Nc3cccc(F)c3)c1C2	82	106	–	–	108	68	59	48	80	29
Nc1ncnc2c1cnn2-c1ccccc1	87	36	–	58	–	–	87	99	–	–

Compound	residual activity [1] [%]	residual activity [2] [%]	residual activity [3] [%]	residual activity [4] [%]	residual activity [5] [%]	residual activity [6] [%]	residual activity [7] [%]	residual activity [8] [%]	residual activity [9] [%]	residual activity [10] [%]
O=C(c1ccccc1)c1ccc(N2CCOCC2)cc1O	88	113	122	–	–	–	89	–	–	84
Oc1cccc(-c2nc(N3CCOCC3)c3oc4ncccc4c3n2)c1	89	124	140	79	118	89	79	30	–	–
CCCCc1c(-c2ccc(O)cc2)[nH]c2nccnc12	99	92	–	87	64	47	83	52	–	–
O=C1Cc2c([nH]c3ccc(Br)cc23)-c2ccccc2N1	79	55	–	92	80	56	78	67	–	81
Nc1ncnc2c1c(-c1ccc(Oc3ccccc3)cc1)cn2C1CCCC1	79	105	118	86	112	88	82	6	0	-1
O=C1NC(=O)C(c2cn(CCCO)c3ncccc23)=C1c1cnccn1	76	66	57	52	52	36	74	78	–	97
CCCC(=O)Oc1ccc2[nH]c(C(=O)c3cc4ccccc4[nH]3)cc2c1	86	106	132	98	122	101	81	–	101	100
Nc1nc(Nc2ccc(S(N)(=O)=O)cc2)nn1C(=O)c1c(F)cccc1F	111	97	104	99	40	9	20	0	99	100
O=C1Nc2ccc(Cl)cc2/C1=C/c1cc(Cl)c(O)c(Cl)c1	41	4	92	32	84	45	70	29	96	–
O=C(O)/C=C/c1cc(Br)c(Br)c(Br)c1Br	12	-8	33	5	102	49	79	52	–	–
O=S(=O)(c1cccc2cnccc12)N1CCCNCC1	–	–	–	–	–	–	–	81	–	–
O=C(NC(NC(=S)Nc1ccc(F)c([N+](=O)[O-])c1)C(Cl)(Cl)Cl)C(c1ccccc1)c1ccccc1 (stereo not given)	–	85	–	–	–	–	94	84	95	101
O=C1NC(=O)C(c2c[nH]c3ccccc23)=C1c1c[nH]c2ccccc12	–	–	118	–	27	5	60	29	–	–
O=C1Nc2ccccc2/C1=C\c1c(Cl)[nH]c2ccccc12	–	–	–	–	–	–	–	76	–	99
Cc1cc(C)c(/C=C2\C(=O)Nc3ccccc32)[nH]1	–	–	–	–	49	37	80	11	–	–
Cn1c2ccccc2c2c3c(c4c5ccccc5n(CCC#N)c4c21)CNC3=O	–	103	129	96	–	–	–	1	107	102
CC(C)(C)n1nc(Cc2cccc3ccccc23)c2c(N)ncnc21	–	–	118	72	94	42	95	32	82	20
COc1cc2ncnc(Nc3cccc(Cl)c3)c2cc1OC	–	–	128	102	110	74	–	84	111	80
CC(C)[C@H](CO)Nc1nc(Nc2cc(N)cc(Cl)c2)c2ncn(C(C)C)c2n1	–	93	120	96	–	–	–	–	–	73
COc1ccc(CNC(=O)Nc2ncc([N+](=O)[O-])s2)cc1	–	–	–	–	102	105	–	–	81	74
CCN(CC)CCNC(=O)c1c(C)[nH]c(/C=C2\C(=O)Nc3ccc(Cl)cc32)c1C	–	–	–	47	9	1	77	4	–	–

Compound	residual activity [1] [%]	residual activity [2] [%]	residual activity [3] [%]	residual activity [4] [%]	residual activity [5] [%]	residual activity [6] [%]	residual activity [7] [%]	residual activity [8] [%]	residual activity [9] [%]	residual activity [10] [%]
NCCNc1ncc(C(N)=O)c(Nc2cccc(C(F)(F)F)c2)n1	–	–	–	–	–	–	82	63	–	–
N#C/C(=C\c1ccc(O)c(O)c1)C(=O)NCc1ccccc1	–	–	129	100	–	80	82	–	–	–
CC(C)N(CCC(=O)c1ccc2ccccc2c1)Cc1ccccc1	–	–	–	–	–	–	74	–	–	–
NC(=O)c1ccc(-c2nc(-c3ccc4c(c3)OCCO4)c(-c3ccccn3)[nH]2)cc1	95	97	–	–	–	–	81	76	119	91
O=c1c(-c2ccc(F)cc2)c(-c2ccncc2)[nH]n1-c1ccc(Cl)cc1	–	–	–	–	122	101	–	81	–	–
COc1ccc(-c2cnc3c(-c4ccsc4)cnn3c2)cc1	–	–	–	–	–	–	80	61	–	98
O=C(Nc1nc2ccccc2n1CCN1CCOCC1)c1cccc([N+](=O)[O-])c1	86	–	–	–	26	24	55	56	103	105
O=C(Nc1ccc(Cl)cc1)c1ccccc1NCc1ccncc1	–	–	–	–	120	99	–	–	–	–
Nc1nccc(-c2c(-c3ccc(F)cc3)ncn2C2CCNCC2)n1	–	–	–	60	69	30	–	68	–	–
COc1ccc(COc2ccc(Cc3cnc(N)nc3N)cc2OC)cc1	–	–	110	74	108	100	–	3	–	–
O=C(c1cc2cc(O)ccc2[nH]1)c1cc2cc(O)ccc2[nH]1	–	–	–	72	32	5	69	4	–	–
O=S(=O)(NCCNC/C=C/c1ccc(Br)cc1)c1cccc2cnccc12	–	–	–	–	–	68	79	–	100	–
O=C1Cc2c([nH]c3ccc([N+](=O)[O-])cc23)-c2ccccc2N1	–	–	–	–	–	–	–	82	–	–
Nc1ncnc2[nH]nc(Nc3ccc(F)cc3)c12	104	–	104	73	109	68	–	–	90	65
CCCCc1c(-c2ccc(OC)cc2)[nH]c2nccnc12	–	–	111	–	78	–	85	73	–	–
Cn1sc(=O)n(Cc2ccccc2)c1=O	85	90	–	–	–	–	64	74	92	90
COc1cc2nccc(Oc3ccc(NC(=O)Nc4cc(C)on4)c(Cl)c3)c2cc1OC	–	–	–	–	–	99	80	4	72	35
CCN1/C(=C/C(C)=O)Sc2ccc(OC)cc21	–	–	–	–	20	6	77	40	–	–
c1ccc(-c2cnc(Nc3ccc(OCCN4CCCC4)cc3)s2)cc1	–	–	127	81	–	30	–	–	–	–
COc1ccc2c(c1)c(C1=C(c3c[nH]c4ccccc34)C(=O)NC1=O)cn2CCCN(C)C	–	111	–	–	14	2	59	45	–	–
O=C1NC(=O)C(c2cn(CCCn3ccnc3)c3ccccc23)=C1Nc1ccccc1	–	–	–	–	8	2	55	36	107	78
